This passage reports inhibition results from ChEMBL document CHEMBL3433997, “St. Jude Leishmania screening dataset” (2016).

What all share (format): functional
The target in test [1] is Solute carrier family 2, facilitated glucose transporter member 1 (Homo sapiens) (UniProt P11166). In words: ST_JUDE_LEISH: Cytotoxicity at 2uM final concentration against transgenic Leishmania Mexicana promastigotes LmGLUT1 that are glucose transport deficient and complemented with the human glucose transporter GLUT1. Activity is measured by DNA content using SYBR green in vitro.
Solute carrier family 2, facilitated glucose transporter member 1 (Homo sapiens), sequence (P11166 whole entry): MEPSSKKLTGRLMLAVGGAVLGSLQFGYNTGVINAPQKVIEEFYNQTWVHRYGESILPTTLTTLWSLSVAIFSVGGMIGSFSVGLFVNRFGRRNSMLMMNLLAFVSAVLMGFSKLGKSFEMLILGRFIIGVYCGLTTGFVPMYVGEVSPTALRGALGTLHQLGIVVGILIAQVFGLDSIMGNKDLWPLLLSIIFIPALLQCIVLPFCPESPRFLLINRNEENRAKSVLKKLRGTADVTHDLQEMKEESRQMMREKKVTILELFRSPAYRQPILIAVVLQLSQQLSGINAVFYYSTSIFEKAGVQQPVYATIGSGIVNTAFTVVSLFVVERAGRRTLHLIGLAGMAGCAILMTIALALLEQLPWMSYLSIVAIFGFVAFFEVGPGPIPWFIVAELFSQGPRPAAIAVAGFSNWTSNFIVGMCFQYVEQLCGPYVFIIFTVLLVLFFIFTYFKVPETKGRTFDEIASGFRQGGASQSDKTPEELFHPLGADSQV

The target in test [2] is Hexose transporter 1 (Plasmodium falciparum) (UniProt O97467). The experiment in a line: ST_JUDE_LEISH: Cytotoxicity at 2uM final concentration against transgenic Leishmania Mexicana promastigotes LmPfHT that are glucose transport deficient and complemented with the Plasmodium falciparum hexose transporter. Activity is measured by DNA content using SYBR green in vitro.
The target of test [3] is Glucose transporter (Leishmania mexicana) (UniProt O61059). In words: ST_JUDE_LEISH: Cytotoxicity at 2uM final concentration against transgenic Leishmania Mexicana promastigotes LmGT2 that are glucose transport deficient and complemented with the L. Mexicana glucose transporter 2. Activity is measured by DNA content using SYBR green in vitro.

SMILES strings stand for the structures.

As for `CN1CCN(CC(=O)Nc2cccc(-c3ccc(-c4nc5cc(F)ccc5[nH]4)cc3)c2)CC1`, the figures for the inhibition in test [1], in test [2] and in test [3] were -1.54%, 0.97% and 3%, respectively.
On to `Cc1nnc2c(NC(=O)NC3CCCC3)cc3cc(-c4ccc(CN(C)C)cc4)ccc3n12`, for which the inhibition came out at 0.94% in test [1], 1.31% in test [2] and 0.22% in test [3].
On to `CCN(CC)CCNc1nc(C=Cc2ccc(Cl)cc2)nc2cc3ccccc3cc12`, for which the figures for the inhibition in test [1], in test [2] and in test [3] were -0.78%, -0.58% and -1.66%, respectively.
For the molecule `O=S(=O)(NCCN1CCCC1)c1ccc(-c2ccc(CNCc3ccccc3)cc2)cc1F`, the inhibition in test [1] amounted to 3.64%; in test [2], 3.01%; in test [3], 0.32%.
For `COc1cc([N+](=O)[O-])ccc1NC(=O)Nc1ccc(OC(F)(F)F)cc1` the same measures were 1.06%, 2.37% and -2.01%.
Regarding `COc1ccc(S(=O)(=O)NC2CCN(c3ccc(C(F)(F)F)cc3NC(=O)OCC(C)C)CC2)cc1`, the inhibition in test [1] was 0.36%; in test [2], 1.75%; in test [3], 2.43%.
Taken in the same sequence, the figures for `O=C(Nc1ccc(Cl)cc1)Nc1cccc(-c2ccc(-c3nc4ccccc4[nH]3)cc2)c1` were 2.09%, 1.83% and 1.94%.
For the molecule `O=C(Nc1cccc(-c2nc3ccccc3[nH]2)c1)c1ccc(-c2cccc([N+](=O)[O-])c2)o1`, the results for the inhibition in test [1], in test [2] and in test [3] were 4.88%, 5.59% and 7.27%, respectively.
Taken in the same sequence, the figures for `O=C(Nc1ccncc1)Nc1ccc2c(c1)CCN(C1CCC1)CC2` were 3.98%, 3.34% and 11%.
For `Cc1nc(N/C(N)=N/C(=O)NC2CCCCC2)nc2ccccc12` the same measures were 7.72%, 5.72% and 6.66%.
Consider `Cc1nnsc1C(=O)Nc1ccc(-c2cccc(-c3nc4cc(F)ccc4[nH]3)c2)cc1`, for which the inhibition in test [1] was 1.36%; in test [2] it was 1.3%; in test [3], -2.69%.
Consider `Cc1c(CNCCCNc2nc3ccncc3[nH]2)sc(Br)c1Br`, for which the inhibition in test [1] is 6.56%; in test [2] it was -2.83%; in test [3], 4.11%.
Taken in the same sequence, the figures for `CCC1(C)N=C(N)N=C(N)N1c1ccccc1` (configuration not stated) were -3.49%, 0% and -3.1%.
For the molecule `CCN(CCCN1CCCCC1)c1cc(C)nc(Nc2cccc(C(F)(F)F)c2)n1`, the inhibition in test [1] is -5.65%; in test [2], 2.63%; in test [3], 11%.
In the case of `Cc1ccc(NC(=O)c2ccc(Cl)c(Cl)c2)cc1-c1ccc(C(=O)Nc2ccncc2)cc1`, the inhibition in test [1] was -0.14%; in test [2], 0.86%; in test [3], -1.3%.
Taken in the same sequence, the figures for `O=C(Nc1cccc(C(F)(F)F)c1)c1cccc(S(=O)(=O)NC2CCN(CC3CCCCC3)C2)c1` (configuration not stated) were 0.18%, -0.46% and 2.99%.
For `CCOC(=O)N1CCC(NC(=O)c2ccc(C(C)(C)C)cc2OC)CC1`, the inhibition stood at 3.46% in test [1], 3.5% in test [2] and 3.13% in test [3].
Taken in the same sequence, the figures for `c1ccc2[nH]c(-c3ccc(-c4ccc(CN5CCC(N6CCCCC6)CC5)cc4)s3)nc2c1` were 0.72%, -0.81% and -1.09%.
Turning to `O=C(NC1CC1)c1ccc(N2CCCC(COc3ccccc3F)C2)nc1` (configuration not stated), the inhibition in test [1] was found to be 2.73%; in test [2], 1.75%; in test [3], 2.62%.
For `CC1(C)NC(N)=NC(=N)N1OCc1ccc(-c2ccccc2)cc1`, the inhibition worked out at 6.01% in test [1], 5.93% in test [2] and 3.79% in test [3].
Taken in the same sequence, the figures for `CC(=O)Nc1ccc(C(=O)Nc2ccc(-c3cccc(-c4nc5cc(C(F)(F)F)ccc5[nH]4)c3)cc2)cn1` were -0.12%, 0.25% and -0.11%.
For `Cc1noc(C)c1CN1Cc2ccccc2OC2(CCN(Cc3c[nH]c4cnccc34)CC2)C1` the same measures were -0.38%, -0.56% and 2.32%.
Taken in the same sequence, the figures for `CCN(CCNS(C)(=O)=O)c1ccc(N)c(C)c1` were 1.65%, 1.06% and 1.72%.
`CCCC(=O)c1cnc2c(I)cccc2c1Nc1ccccc1C`: the inhibition was found to be 3.51% in test [1], 4.24% in test [2] and 3.57% in test [3].
With `CCCCCC(C)C(C)c1cc(O)c2c(c1)OC(C)(C)CC2=Cc1ccncc1` (configuration not stated), the inhibition in test [1] was 12.6%; in test [2], 11.5%; in test [3] it was 10.7%.
As to `COc1cc2c(cc1NC(=O)CN1CCN(C(=O)c3ccco3)CC1)oc1ccccc12`, the inhibition in test [1] was 4.29%; in test [2] it was 2.47%; in test [3], -0.96%.
For `COc1nc2c(CCN3CCC(NCc4ccc5c(c4)NC(=O)CO5)CC3)c(Cl)cnc2cc1F` the same measures were 3.07%, 0.9% and 1.45%.
As for `CC(=O)c1ccc(N2CCN(C(=O)Nc3ccc(Cl)cc3)CC2)cc1`, the inhibition was 9.4% in test [1], 7.37% in test [2] and 8.94% in test [3].
Taken in the same sequence, the figures for `COc1ccc(Nc2nccc(NCCNC(=O)Nc3cc(C)ccc3C)n2)cc1` were 11.1%, 9.29% and 1.38%.
For `CC(=O)N(C)c1cccc(C(=O)Nc2cccc(-c3ccc(-c4nc5cc(C(F)(F)F)ccc5[nH]4)cc3)c2)c1` the same measures were 4.32%, 4.03% and 4.63%.
For `COc1cccc(C2CCN(CCN3CCC(NC(=O)c4ccc(-c5ccc(C#N)cc5)cc4)CC3)CC2)c1` the same measures were -1.18%, 0.31% and 0.19%.
Regarding `CS(=O)(=O)Nc1ccc2[nH]cc(C3CCN(CCCCCNC(=O)/C=C/c4ccc(Cl)c(Cl)c4)CC3)c2c1`, the inhibition in test [1] came to 3.05%; in test [2], 3.77%; in test [3], 3.35%.
For `CCCC(CNCc1cccc(SC(F)(F)F)c1)CNc1cc(=O)c2ccccc2[nH]1` (configuration not stated) the same measures were -0.14%, 1.41% and 3.17%.
Taken in the same sequence, the figures for `CC(C)NCc1ccc(-c2cccc(NC(=O)c3cccc(C#N)c3)c2)cc1` were 2.87%, 2.38% and -2.27%.

Usually inhibition stands for the relative decrease from the control value, in per cent.
